# Laboratory results published in PubChem BioAssay (EPA / NIEHS).
# Inconclusive results are not listed. The source made the active and inactive calls. The calls were made as follows, unless noted: active = hit-call score of the fitted dose curve at least 0.9, where 1 is the maximum; inactive = score below 0.9.
# What was measured:
# [1] = CEETOX_H295R_ESTRADIOL_noMTC: CeeTox H295R High-throughput Steroidogenesis Assay for Estradiol, maximum tolerated concentration (MTC) filtered results only (AID 2283919); conditions: actives raise or lower the signal
# How it was run: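 Readout: dansyl-derivatized estradiol quantified by LC-MS/MS in medium from H295R cells dosed 48 h (0.1% DMSO) following 48 h forskolin (10 uM) prestimulation. Gain or loss of signal fitted against DMSO; no MTC filtering applied.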
# [2] = CEETOX_H295R_PROG_noMTC: CeeTox H295R High-throughput Steroidogenesis Assay for Progesterone (PROG), maximum tolerated concentration (MTC) filtered results only (AID 2283920); conditions: actives raise or lower the signal
# How it was run: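 Readout: medium progesterone by MTBE extraction, reverse-phase C18 HPLC, ESI-positive MS/MS. Human H295R cells, 10 uM forskolin pretreatment 48 h, chemical 48 h in 0.1% DMSO. Gain or loss fitted against DMSO baseline.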
# [3] = CEETOX_H295R_ESTRONE_noMTC: CeeTox H295R High-throughput Steroidogenesis Assay for Estrone, maximum tolerated concentration (MTC) filtered results only (AID 2283921); conditions: actives raise or lower the signal
# How it was run: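 Estrone in spent medium, quantified by tandem MS following dansyl chloride derivatization, after 48 h chemical exposure (0.1% DMSO) of forskolin-prestimulated (10 uM, 48 h) H295R cells; concentrations not MTC-filtered, bidirectional fit against DMSO.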
# [4] = target: PGR (gene 5241) (UniProt P06401); experiment: TOX21_PR_BLA_Followup_Agonist_ratio: Tox21 HEK293 Progesterone Receptor (PR) Agonism Beta-lactamase Follow-Up Assay, Ratio (AID 2283933; active = hit-call score of the fitted dose curve at least 0.9, where 1 is the maximum)
# PGR (gene 5241), sequence (P06401 whole entry, looked up): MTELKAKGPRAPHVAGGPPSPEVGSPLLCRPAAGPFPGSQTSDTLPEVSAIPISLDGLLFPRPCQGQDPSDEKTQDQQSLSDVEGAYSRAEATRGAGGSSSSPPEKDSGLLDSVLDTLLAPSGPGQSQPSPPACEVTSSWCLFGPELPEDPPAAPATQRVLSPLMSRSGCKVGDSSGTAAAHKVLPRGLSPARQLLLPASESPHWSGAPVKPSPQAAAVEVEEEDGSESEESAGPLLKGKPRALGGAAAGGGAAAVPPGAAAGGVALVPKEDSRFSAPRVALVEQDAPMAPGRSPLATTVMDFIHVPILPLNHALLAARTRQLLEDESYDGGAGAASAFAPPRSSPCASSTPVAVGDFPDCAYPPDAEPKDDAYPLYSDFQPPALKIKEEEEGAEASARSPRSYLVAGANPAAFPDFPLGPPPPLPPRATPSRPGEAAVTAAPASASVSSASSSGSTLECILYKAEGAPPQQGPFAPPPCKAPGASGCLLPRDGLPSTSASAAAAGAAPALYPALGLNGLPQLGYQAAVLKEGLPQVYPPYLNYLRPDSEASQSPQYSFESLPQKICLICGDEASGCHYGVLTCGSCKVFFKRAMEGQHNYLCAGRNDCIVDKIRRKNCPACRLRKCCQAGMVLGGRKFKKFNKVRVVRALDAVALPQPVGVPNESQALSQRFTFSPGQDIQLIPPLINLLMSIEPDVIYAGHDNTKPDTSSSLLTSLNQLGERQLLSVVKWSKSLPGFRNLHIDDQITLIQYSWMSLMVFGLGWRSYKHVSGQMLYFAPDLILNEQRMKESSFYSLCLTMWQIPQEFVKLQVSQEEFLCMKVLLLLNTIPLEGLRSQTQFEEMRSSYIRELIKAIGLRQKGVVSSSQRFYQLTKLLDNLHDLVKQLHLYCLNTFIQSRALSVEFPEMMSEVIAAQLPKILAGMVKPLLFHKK
# How it was run: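 Read-out: ratio of cleaved (ch2) to uncleaved (ch1) beta-lactamase substrate fluorescence, gain-of-signal relative to DMSO baseline. Cells: PR-UAS-bla HEK293T, 2% charcoal-stripped FBS; compound exposure 16 hr, 37C; substrate 2 hr, RT.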
# [5] = target: PGR (gene 5241) (UniProt P06401); experiment: TOX21_PR_LUC_Followup_Agonist: Tox21 HEK293 Progesterone Receptor (PR) Agonism Luciferase Follow-Up Assay (AID 2283937)
# How it was run: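 Luminescence read-out (ONE-Glo, 30 min at room temperature) of PR-driven luciferase in HEK293-PR-A-luc cells after 16 h compound exposure at 37C; gain of signal fitted relative to DMSO baseline.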
# [6] = target: Thyroid hormone receptor alpha (Rattus norvegicus) + Thyroid hormone receptor beta (Rattus norvegicus) (UniProt P18113+P63059); experiment: TOX21_TR_LUC_GH3_Agonist_Followup: Tox21 GH3 Thyroid Hormone Receptor Agonism Luciferase Follow-Up Assay (AID 2283939; active = hit-call score of the fitted dose curve at least 0.9, where 1 is the maximum)
# Thyroid hormone receptor alpha (Rattus norvegicus) + Thyroid hormone receptor beta (Rattus norvegicus), sequence (P63059 whole entry, looked up): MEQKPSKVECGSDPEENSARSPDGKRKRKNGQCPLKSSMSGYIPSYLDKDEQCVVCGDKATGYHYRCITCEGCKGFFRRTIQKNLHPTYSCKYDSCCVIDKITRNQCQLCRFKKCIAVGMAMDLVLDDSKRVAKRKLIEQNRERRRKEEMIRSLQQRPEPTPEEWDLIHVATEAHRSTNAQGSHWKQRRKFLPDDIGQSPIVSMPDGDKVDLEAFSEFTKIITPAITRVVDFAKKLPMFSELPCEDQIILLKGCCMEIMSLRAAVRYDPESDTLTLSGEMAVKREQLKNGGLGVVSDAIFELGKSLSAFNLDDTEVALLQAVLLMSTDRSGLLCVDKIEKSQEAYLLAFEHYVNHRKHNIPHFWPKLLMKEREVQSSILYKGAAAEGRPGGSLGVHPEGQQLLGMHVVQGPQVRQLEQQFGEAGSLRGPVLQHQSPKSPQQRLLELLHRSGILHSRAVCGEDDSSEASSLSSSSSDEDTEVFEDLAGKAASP
# Thyroid hormone receptor alpha (Rattus norvegicus) + Thyroid hormone receptor beta (Rattus norvegicus), sequence (P18113 whole entry, looked up): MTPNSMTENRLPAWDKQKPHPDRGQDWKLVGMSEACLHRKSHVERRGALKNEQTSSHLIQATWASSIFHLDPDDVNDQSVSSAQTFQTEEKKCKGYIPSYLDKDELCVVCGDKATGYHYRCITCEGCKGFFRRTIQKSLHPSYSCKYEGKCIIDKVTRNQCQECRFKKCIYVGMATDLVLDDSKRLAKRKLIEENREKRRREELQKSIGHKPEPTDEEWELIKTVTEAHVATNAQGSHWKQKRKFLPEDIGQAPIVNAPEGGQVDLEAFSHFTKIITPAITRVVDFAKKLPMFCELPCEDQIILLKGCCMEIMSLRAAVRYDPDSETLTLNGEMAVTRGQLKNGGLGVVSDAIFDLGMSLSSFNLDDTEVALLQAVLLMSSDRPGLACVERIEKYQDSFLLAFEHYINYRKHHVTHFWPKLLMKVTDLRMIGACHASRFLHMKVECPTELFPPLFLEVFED
# How it was run: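 Agonist-mode confirmatory run: 15 concentrations (5 nM to 92 uM final) on GH3 rat pituitary cells, 24 h at 37C/5% CO2, T3 as positive control. Luminescence read with ONE-Glo after 30 min.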
structure (smiles),measurement,setting,value
Cc1oc(-c2ccccc2)nc1CCOc1cccc2c1ccn2CCC(=O)O,outcome,[1],inactive
same,AC50,[2],12.9 µM (active)
same,outcome,[3],inactive
C=CCOC(=O)c1ccccc1C(=O)OCC=C,outcome,[2],inactive
CCOc1ccc2c(c1)C(C)=CC(C)(C)N2,outcome,[4],inactive
same,outcome,[5],inactive
CCc1c(C(=O)NN2CCCCC2)nn(-c2ccc(Cl)cc2Cl)c1-c1ccc(Br)cc1,outcome,[4],inactive
same,outcome,[5],inactive
CCCCCCCCCCC,outcome,[6],inactive
